# PubChem BioAssay (EPA / NIEHS)
# Results filed as inconclusive are left out. A structure can be active in one record and inactive in another. The source made the active and inactive calls. The calls were made as follows, unless noted: active = hit-call score of the fitted dose curve at least 0.9, where 1 is the maximum; inactive = score below 0.9.
# What was measured:
# [1] = ATG_Sox_CIS: Attagene CIS-FACTORIAL HepG2 Assay for human SRY-box transcription factor (SOX) (AID 2282960); details: HepG2 Attagene cis-factorial SOX reporter, mRNA; actives raise or lower the signal
# Method in brief: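 HepG2 cells transiently transfected with multiple cis-regulated reporter units, then dosed for 24 h. Reporter mRNA quantified by RT-PCR, fluorescent labelling, HpaI digestion and capillary electrophoresis; bidirectional fit versus DMSO.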
# [2] = target: Transcription factor Sp1 (Homo sapiens) (UniProt P08047); assay: ATG_Sp1_CIS: Attagene CIS-FACTORIAL HepG2 Assay for human Specificity Protein 1 (Sp1) (AID 2282961); details: HepG2 Sp1 cis-reporter transcription, actives raise or lower the signal
# Method in brief: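 HepG2 cells transiently transfected with multiplexed cis-regulated reporter constructs, chemical exposure 24 h. Reporter mRNA quantified by RT-PCR with capillary electrophoresis; bidirectional fit relative to DMSO.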
# [3] = target: Signal transducer and activator of transcription 3 (Homo sapiens) (UniProt P40763); assay: ATG_STAT3_CIS: Attagene CIS-FACTORIAL HepG2 Assay for human Signal Transducer and Activator of Transcription 3 (STAT3) (AID 2282963); details: HepG2, Attagene cis-factorial STAT3 reporter transcription; actives raise or lower the signal
# Method in brief: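 HepG2 cells transiently transfected with cis-element-driven multiple reporter transcription units; after 24 h chemical exposure, reporter mRNA measured by RT-PCR, 6-FAM primer-extension labelling, HpaI digestion and capillary electrophoresis. Bidirectional fitting versus DMSO baseline.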
# [4] = ATG_TAL_CIS: Attagene CIS-FACTORIAL HepG2 Assay for human TAL Basal Promoter (AID 2282966); details: HepG2 Attagene cis-factorial TAL promoter reporter; actives raise or lower the signal;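 also: background control endpoint measuring basal TAL promoter reporter mRNA not a specific factor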
# Method in brief: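 HepG2 cells were transiently transfected with promoter-driven multiplexed reporter units and dosed for 24 h. Reporter mRNA was measured by RT-PCR with capillary electrophoresis fluorescence; bidirectional fits used DMSO as baseline, serving as a background control.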
# [5] = ATG_TGFb_CIS: Attagene CIS-FACTORIAL HepG2 Assay for human Transforming Growth Factor (TGF) (AID 2282967); details: HepG2 Attagene CIS TGFb reporter, mRNA transcription; actives raise or lower the signal
# Method in brief: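 Transcript-level reporter readout: HepG2 transfectants, 24 h exposure, RNA to cDNA, reporter-specific PCR, fluorescent primer extension, capillary sizing against ROX standards. Gain- or loss-of-signal relative to DMSO.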
# [6] = ATG_VDRE_CIS: Attagene CIS-FACTORIAL HepG2 Assay for human Vitamin D Receptor Element (VDRE) (AID 2282968); details: HepG2 VDRE cis-reporter transcription, actives raise or lower the signal
# Method in brief: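 HepG2 cells transiently transfected with cis-element reporter units, dosed 24 h; reporter mRNA measured by RT-PCR, 6-FAM labeling, HpaI digestion and capillary electrophoresis. Activity fitted bidirectionally against DMSO baseline.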
# [7] = target: Nuclear receptor subfamily 1 group I member 3 (Homo sapiens) (UniProt Q14994); assay: ATG_CAR_TRANS: Attagene TRANS-FACTORIAL HepG2 Assay for human Constitutive Androstane Receptor (CAR) (AID 2282969; active = hit-call score of the fitted dose curve at least 0.9, where 1 is the maximum;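 also: activators raise reporter mRNA above DMSO so AC50 marks induction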); details: HepG2 Attagene TRANS-FACTORIAL CAR reporter
# Method in brief: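 HepG2 cells transiently transfected with multiplexed GAL4-UAS reporter units expressing chimeric NR-Gal4 proteins; compound exposure 24 h. Reporter mRNA measured by RT-PCR, 6-FAM labelling, HpaI digestion and capillary electrophoresis; gain-of-signal fitted against DMSO baseline.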
# [8] = target: Estrogen receptor (Homo sapiens) (UniProt P03372); assay: ATG_ERa_TRANS: Attagene TRANS-FACTORIAL HepG2 Assay for human Estrogen Receptor alpha (ERa) (AID 2282970; active = hit-call score of the fitted dose curve at least 0.9, where 1 is the maximum); details: HepG2 Attagene TRANS ERa GAL4 reporter, mRNA
# Method in brief: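 HepG2 cells transiently transfected with multiplexed GAL4-UAS reporter units; ERa activity read via exogenous chimeric NR-Gal4 protein. After 24 hour compound exposure, reporter mRNA measured by RT-PCR with 6-FAM labelling and capillary electrophoresis; gain-of-signal fitted relative to DMSO.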
# [9] = target: X-box-binding protein 1 (Homo sapiens) (UniProt P17861); assay: ATG_Xbp1_CIS: Attagene CIS-FACTORIAL HepG2 Assay for human X-box Binding Protein 1 (XBP1) (AID 2282972); details: HepG2 XBP1 cis-element reporter, Attagene multiplex; actives raise or lower the signal
# Method in brief: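 HepG2 cells transiently transfected with cis-regulated multiple reporter transcription units; endogenous transcription factor activity measured 24 hours after chemical dosing. Reporter mRNA quantified by RT-PCR, 6-FAM primer extension, HpaI digestion and capillary electrophoresis; bidirectional fitting versus DMSO.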
# [10] = ATG_GAL4_TRANS: Attagene TRANS-FACTORIAL HepG2 Assay for GAL4 (Internal Marker) (AID 2282976; active = hit-call score of the fitted dose curve at least 0.9, where 1 is the maximum); details: HepG2 Attagene TRANS GAL4 internal marker reporter
# Method in brief: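 HepG2 cells transiently transfected with multiplexed GAL4-UAS reporter constructs were dosed for 24 h. Reporter mRNA was measured by RT-PCR, 6-FAM primer extension, HpaI digestion and capillary electrophoresis, and gain of signal was fitted relative to DMSO.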
# [11] = target: Bile acid receptor (Homo sapiens) (UniProt Q96RI1); assay: ATG_FXR_TRANS: Attagene TRANS-FACTORIAL HepG2 Assay for Farnesoid X Receptor (FXR) (AID 2282979; active = hit-call score of the fitted dose curve at least 0.9, where 1 is the maximum;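 also: hits raise reporter mRNA above DMSO so AC50 marks FXR activation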); details: HepG2 Attagene TRANS FXR-GAL4 reporter transcription
# Method in brief: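 HepG2 cells transiently transfected with reporter constructs in which a chimeric FXR-GAL4 protein drives a GAL4-UAS reporter; 24 h compound exposure. Reporter mRNA measured by RT-PCR, FAM labelling, HpaI digestion and capillary electrophoresis; gain-of-signal versus DMSO.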
# [12] = ATG_SREBP_CIS: Attagene CIS-FACTORIAL HepG2 Assay for human Sterol Regulatory Element Binding (SREBP) (AID 2282962); details: HepG2 Attagene cis-factorial SREBP reporter, mRNA; actives raise or lower the signal
# Method in brief: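 HepG2 cells transiently transfected with multiplexed cis-element reporter units report endogenous transcription factor activity. After 24 h of chemical exposure, reporter mRNA was quantified by RT-PCR, 6-FAM labelling, HpaI digestion and capillary electrophoresis; bidirectional fits used DMSO as baseline.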
# [13] = ATG_TA_CIS: Attagene CIS-FACTORIAL HepG2 Assay for human TA Basal Promoter (AID 2282964); details: HepG2 Attagene CIS-factorial TA basal promoter reporter; actives raise or lower the signal
# Method in brief: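 Multiplexed mRNA reporter assay, HepG2, 24 h. Reporter cDNA amplified, 6-FAM primer-extended, HpaI-cut, CE-sized; DMSO = negative control and baseline.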
# [14] = ATG_M_19_TRANS: Attagene TRANS-FACTORIAL HepG2 Assay for M19 Transcription Factor (Internal Marker) (AID 2282974; active = hit-call score of the fitted dose curve at least 0.9, where 1 is the maximum); details: HepG2 Attagene TRANS-FACTORIAL M19 internal marker reporter
# Method in brief: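 HepG2 transiently transfected with GAL4-UAS multiplex reporter constructs, exposed 24 h; reporter RNA quantified by RT-PCR, 6-FAM labeling, HpaI digestion and capillary electrophoresis; internal background marker fitted upward versus DMSO.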
# [15] = ATG_TCF_b_cat_CIS: Attagene CIS-FACTORIAL HepG2 Assay for human T-Cell-Factor with beta-catenin (TCF/b-cat) (AID 2282965); details: HepG2 TCF/beta-catenin cis-reporter transcription, actives raise or lower the signal
# Method in brief: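 Using capillary electrophoresis as the read-out, labelled reporter cDNA fragments from transiently transfected HepG2 were sized and quantified. Exposure lasted 24 hours; activity in either direction was referenced to DMSO.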
# [16] = target: Androgen receptor (Homo sapiens) (UniProt P10275); assay: ATG_AR_TRANS: Attagene TRANS-FACTORIAL HepG2 Assay for human Androgen Receptor (AR) (AID 2282973; active = hit-call score of the fitted dose curve at least 0.9, where 1 is the maximum); details: HepG2 Attagene TRANS-FACTORIAL AR reporter transcription
# Method in brief: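 HepG2 cells transiently transfected with multiplexed GAL4-UAS reporter units and chimeric NR-Gal4 fusion; 24 h compound exposure. Reporter mRNA measured by RT-PCR, 6-FAM labelling, HpaI digestion and capillary electrophoresis; gain-of-signal fitted relative to DMSO baseline.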
# [17] = target: Estrogen-related receptor gamma (Homo sapiens) (UniProt P62508); assay: ATG_ERRg_TRANS: Attagene TRANS-FACTORIAL HepG2 Assay for human Estrogen-Related Receptor gamma (ERRg) (AID 2282977; active = hit-call score of the fitted dose curve at least 0.9, where 1 is the maximum;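 also: hits increase reporter signal over DMSO so potencies reflect activators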); details: HepG2 Attagene TRANS reporter, ERRg transactivation
# Method in brief: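 Transient HepG2 transfectants, 24 h compound exposure, GAL4-UAS reporter mRNA by RT-PCR/6-FAM labelling/capillary electrophoresis; positive direction vs DMSO.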
# [18] = target: Glucocorticoid receptor (Homo sapiens) (UniProt P04150); assay: ATG_GR_TRANS: Attagene TRANS-FACTORIAL HepG2 Assay for human Glucocorticoid Receptor (GR) (AID 2282978; active = hit-call score of the fitted dose curve at least 0.9, where 1 is the maximum;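 also: activators score as hits since higher reporter transcript over DMSO is fitted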); details: HepG2 Attagene TRANS GR reporter, mRNA transcription
# Method in brief: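 HepG2 cells transiently transfected with GAL4-UAS reporter units and exogenous GR-Gal4 chimera, dosed 24 h. Reporter mRNA by RT-PCR, FAM labeling, HpaI digest and capillary electrophoresis; gain-of-signal fit versus DMSO.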
# [19] = target: Steroid hormone receptor ERR1 (Homo sapiens) (UniProt P11474); assay: ATG_ERRa_TRANS: Attagene TRANS-FACTORIAL HepG2 Assay for human Estrogen-Related Receptor alpha (ERRa) (AID 2282971; active = hit-call score of the fitted dose curve at least 0.9, where 1 is the maximum); details: HepG2 Attagene TRANS reporter, ERRa transactivation
# Method in brief: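 HepG2 cells transiently transfected with multiplexed GAL4-UAS reporter units reading chimeric ERRa-Gal4 activity; 24 h compound exposure. Reporter mRNA measured by RT-PCR, 6-FAM labelling, HpaI digest and capillary electrophoresis; gain of signal fitted versus DMSO baseline.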
# [20] = target: Oxysterols receptor LXR-alpha (Homo sapiens) (UniProt Q13133); assay: ATG_LXRa_TRANS: Attagene TRANS-FACTORIAL HepG2 Assay for human Liver X Receptor alpha (LXRa) (AID 2282980; active = hit-call score of the fitted dose curve at least 0.9, where 1 is the maximum); details: HepG2 Attagene TRANS reporter, LXRa transactivation
# Method in brief: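 HepG2 cells were transiently transfected with multiplexed reporter units driven by chimeric LXRa–GAL4 fusion proteins, then dosed for 24 h. Reporter mRNA was quantified by RT-PCR, fluorescent labelling and capillary electrophoresis; gain of signal fitted against DMSO baseline.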
# Chain of Nuclear receptor subfamily 1 group I member 3 (Homo sapiens) (Q14994 whole entry, looked up, the tested form may be a part): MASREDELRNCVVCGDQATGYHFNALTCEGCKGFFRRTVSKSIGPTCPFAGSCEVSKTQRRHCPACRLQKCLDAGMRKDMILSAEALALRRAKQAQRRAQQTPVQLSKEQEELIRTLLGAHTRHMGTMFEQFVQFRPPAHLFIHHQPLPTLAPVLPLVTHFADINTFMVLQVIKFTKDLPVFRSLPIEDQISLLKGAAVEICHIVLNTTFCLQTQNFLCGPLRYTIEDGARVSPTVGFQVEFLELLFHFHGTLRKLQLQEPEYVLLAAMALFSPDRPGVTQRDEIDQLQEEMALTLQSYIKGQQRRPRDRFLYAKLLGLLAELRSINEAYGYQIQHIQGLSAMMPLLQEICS
# Chain of Transcription factor Sp1 (Homo sapiens) (P08047 whole entry, looked up): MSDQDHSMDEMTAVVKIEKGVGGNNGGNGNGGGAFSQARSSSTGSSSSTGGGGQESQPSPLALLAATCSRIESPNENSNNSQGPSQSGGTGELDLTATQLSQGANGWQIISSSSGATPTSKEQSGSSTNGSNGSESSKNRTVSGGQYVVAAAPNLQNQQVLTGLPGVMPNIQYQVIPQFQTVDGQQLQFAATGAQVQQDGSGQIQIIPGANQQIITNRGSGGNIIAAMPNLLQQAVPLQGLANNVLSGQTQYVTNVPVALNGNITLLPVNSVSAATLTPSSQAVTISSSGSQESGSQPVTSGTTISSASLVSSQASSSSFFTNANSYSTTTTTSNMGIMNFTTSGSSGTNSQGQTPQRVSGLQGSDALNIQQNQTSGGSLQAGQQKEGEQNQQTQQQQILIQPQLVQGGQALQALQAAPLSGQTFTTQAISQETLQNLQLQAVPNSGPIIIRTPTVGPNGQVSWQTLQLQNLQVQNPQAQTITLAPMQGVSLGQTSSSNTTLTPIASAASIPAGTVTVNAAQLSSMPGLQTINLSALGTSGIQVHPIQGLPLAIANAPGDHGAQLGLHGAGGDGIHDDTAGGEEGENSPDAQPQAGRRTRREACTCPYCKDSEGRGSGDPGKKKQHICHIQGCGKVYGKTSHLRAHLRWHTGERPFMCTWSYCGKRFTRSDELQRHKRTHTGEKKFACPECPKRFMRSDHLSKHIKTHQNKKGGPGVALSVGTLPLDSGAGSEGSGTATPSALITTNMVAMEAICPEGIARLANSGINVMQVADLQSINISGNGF
# Chain of X-box-binding protein 1 (Homo sapiens) (P17861 whole entry, looked up): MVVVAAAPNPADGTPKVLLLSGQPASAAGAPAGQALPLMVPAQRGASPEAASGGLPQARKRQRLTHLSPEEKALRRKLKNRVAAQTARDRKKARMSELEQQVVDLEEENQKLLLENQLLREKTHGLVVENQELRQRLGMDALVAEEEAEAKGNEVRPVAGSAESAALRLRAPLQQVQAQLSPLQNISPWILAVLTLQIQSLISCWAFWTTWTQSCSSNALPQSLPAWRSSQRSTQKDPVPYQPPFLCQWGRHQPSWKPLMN
# Chain of Signal transducer and activator of transcription 3 (Homo sapiens) (P40763 whole entry, looked up): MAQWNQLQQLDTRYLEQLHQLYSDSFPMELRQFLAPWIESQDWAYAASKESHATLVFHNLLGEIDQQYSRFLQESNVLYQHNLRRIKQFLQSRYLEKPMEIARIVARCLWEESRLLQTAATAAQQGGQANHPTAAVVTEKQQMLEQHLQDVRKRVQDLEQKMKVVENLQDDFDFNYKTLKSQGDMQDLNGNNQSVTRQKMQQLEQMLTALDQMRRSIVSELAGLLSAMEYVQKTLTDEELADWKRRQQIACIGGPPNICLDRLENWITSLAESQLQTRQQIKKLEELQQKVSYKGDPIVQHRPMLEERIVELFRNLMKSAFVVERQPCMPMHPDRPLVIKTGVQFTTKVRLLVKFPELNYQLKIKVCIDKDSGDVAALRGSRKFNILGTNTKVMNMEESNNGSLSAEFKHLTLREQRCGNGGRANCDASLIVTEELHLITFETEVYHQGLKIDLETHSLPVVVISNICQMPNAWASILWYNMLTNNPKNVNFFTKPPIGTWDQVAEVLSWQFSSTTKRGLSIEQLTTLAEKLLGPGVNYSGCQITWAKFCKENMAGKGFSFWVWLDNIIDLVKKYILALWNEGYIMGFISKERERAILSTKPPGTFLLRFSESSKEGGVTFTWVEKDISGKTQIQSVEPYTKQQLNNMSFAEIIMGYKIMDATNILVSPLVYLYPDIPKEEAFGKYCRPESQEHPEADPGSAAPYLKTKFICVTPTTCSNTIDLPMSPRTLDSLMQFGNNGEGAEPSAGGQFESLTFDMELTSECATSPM
# Chain of Oxysterols receptor LXR-alpha (Homo sapiens) (Q13133 whole entry, looked up, the tested form may be a part): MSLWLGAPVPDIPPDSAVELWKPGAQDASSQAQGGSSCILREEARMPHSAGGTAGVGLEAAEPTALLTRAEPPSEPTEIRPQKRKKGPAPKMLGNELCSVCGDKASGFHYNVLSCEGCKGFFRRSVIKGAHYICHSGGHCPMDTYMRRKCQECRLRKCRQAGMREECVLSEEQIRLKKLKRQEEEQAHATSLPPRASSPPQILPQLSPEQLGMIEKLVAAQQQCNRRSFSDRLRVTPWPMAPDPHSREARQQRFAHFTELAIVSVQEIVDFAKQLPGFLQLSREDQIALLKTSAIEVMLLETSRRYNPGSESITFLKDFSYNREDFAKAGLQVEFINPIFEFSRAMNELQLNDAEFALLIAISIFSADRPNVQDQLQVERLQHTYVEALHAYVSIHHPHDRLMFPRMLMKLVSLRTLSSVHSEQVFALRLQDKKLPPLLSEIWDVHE
# Chain of Bile acid receptor (Homo sapiens) (Q96RI1 whole entry, looked up, the tested form may be a part): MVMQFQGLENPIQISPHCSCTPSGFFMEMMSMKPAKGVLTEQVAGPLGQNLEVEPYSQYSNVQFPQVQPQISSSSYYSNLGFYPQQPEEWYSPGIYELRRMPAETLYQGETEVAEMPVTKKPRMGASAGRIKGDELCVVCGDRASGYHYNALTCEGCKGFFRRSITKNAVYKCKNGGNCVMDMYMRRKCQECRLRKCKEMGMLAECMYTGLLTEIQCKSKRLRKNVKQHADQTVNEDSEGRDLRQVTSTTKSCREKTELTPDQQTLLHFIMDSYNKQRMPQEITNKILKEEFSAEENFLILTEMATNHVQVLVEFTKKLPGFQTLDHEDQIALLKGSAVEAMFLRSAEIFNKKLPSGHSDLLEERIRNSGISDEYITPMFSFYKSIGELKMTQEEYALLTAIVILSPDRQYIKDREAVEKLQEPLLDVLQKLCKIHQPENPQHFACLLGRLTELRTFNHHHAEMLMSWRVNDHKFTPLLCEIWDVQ
# Chain of Estrogen receptor (Homo sapiens) (P03372 whole entry, looked up, the tested form may be a part): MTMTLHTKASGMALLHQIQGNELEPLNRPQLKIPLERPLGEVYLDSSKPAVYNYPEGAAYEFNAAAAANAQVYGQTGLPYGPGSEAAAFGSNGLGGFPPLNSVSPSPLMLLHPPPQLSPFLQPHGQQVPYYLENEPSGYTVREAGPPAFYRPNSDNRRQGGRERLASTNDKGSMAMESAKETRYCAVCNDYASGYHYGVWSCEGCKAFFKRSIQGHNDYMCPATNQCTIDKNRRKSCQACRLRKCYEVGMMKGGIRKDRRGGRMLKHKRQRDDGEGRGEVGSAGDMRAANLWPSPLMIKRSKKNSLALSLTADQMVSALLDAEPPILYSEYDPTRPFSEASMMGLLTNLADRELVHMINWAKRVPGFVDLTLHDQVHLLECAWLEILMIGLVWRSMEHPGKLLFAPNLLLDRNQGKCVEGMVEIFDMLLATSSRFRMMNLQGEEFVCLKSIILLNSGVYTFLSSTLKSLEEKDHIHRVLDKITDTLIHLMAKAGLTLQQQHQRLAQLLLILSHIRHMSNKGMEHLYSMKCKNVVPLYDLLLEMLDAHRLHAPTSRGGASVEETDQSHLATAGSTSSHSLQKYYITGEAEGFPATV
# Chain of Glucocorticoid receptor (Homo sapiens) (P04150 whole entry, looked up, the tested form may be a part): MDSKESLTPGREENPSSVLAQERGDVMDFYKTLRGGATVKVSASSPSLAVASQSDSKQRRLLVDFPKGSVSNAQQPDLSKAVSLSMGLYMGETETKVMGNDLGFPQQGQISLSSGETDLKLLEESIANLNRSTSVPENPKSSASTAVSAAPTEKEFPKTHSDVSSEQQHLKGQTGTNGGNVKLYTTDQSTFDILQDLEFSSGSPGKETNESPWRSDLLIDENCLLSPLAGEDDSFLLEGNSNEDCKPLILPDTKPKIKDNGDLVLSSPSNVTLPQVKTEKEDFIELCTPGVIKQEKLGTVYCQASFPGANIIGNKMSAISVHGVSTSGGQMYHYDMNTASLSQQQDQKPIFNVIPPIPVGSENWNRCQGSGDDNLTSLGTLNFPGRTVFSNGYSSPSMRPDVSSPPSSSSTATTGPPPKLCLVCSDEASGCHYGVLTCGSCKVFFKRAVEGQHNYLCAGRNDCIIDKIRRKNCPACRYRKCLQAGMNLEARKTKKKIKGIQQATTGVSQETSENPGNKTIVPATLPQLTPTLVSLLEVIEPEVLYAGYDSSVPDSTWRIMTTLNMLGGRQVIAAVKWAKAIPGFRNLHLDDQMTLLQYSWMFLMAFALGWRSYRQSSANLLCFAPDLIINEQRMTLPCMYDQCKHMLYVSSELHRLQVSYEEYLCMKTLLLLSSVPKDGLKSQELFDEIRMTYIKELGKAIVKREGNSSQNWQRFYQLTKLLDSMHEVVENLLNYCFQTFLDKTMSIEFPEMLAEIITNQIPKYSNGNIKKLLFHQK
# Chain of Steroid hormone receptor ERR1 (Homo sapiens) (P11474 whole entry, looked up, the tested form may be a part): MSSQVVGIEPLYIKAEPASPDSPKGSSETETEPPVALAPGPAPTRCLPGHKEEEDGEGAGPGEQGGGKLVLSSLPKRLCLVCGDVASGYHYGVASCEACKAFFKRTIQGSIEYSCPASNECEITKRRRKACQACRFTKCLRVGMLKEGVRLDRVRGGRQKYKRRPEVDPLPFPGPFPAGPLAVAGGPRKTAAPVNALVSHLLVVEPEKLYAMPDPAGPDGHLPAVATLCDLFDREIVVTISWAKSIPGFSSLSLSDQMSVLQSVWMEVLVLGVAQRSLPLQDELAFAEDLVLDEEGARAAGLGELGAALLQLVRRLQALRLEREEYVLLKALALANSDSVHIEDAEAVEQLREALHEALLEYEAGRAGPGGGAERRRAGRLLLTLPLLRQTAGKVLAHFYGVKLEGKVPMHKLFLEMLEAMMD
structure (smiles),measurement,setting,value
O=S(=O)(c1ccc(Cl)cc1)c1cc(Cl)c(Cl)cc1Cl,outcome,[1],inactive
same,outcome,[2],inactive
same,outcome,[3],inactive
same,outcome,[4],inactive
same,outcome,[5],inactive
same,AC50,[6],2.79 µM (active)
same,outcome,[7],inactive
same,outcome,[8],inactive
same,outcome,[9],inactive
same,outcome,[10],inactive
same,outcome,[11],inactive
CC(C)[C@@H](Nc1ccc(C(F)(F)F)cc1Cl)C(=O)OC(C#N)c1cccc(Oc2ccccc2)c1 (some centres undefined),outcome,[1],inactive
same,outcome,[12],inactive
same,outcome,[3],inactive
same,outcome,[13],inactive
same,outcome,[4],inactive
same,outcome,[5],inactive
same,outcome,[7],inactive
same,outcome,[8],inactive
same,outcome,[9],inactive
same,outcome,[14],inactive
same,outcome,[11],inactive
NC(=O)c1ccc(N)nc1,outcome,[1],inactive
same,outcome,[12],inactive
same,outcome,[3],inactive
same,outcome,[13],inactive
same,outcome,[15],inactive
same,outcome,[4],inactive
same,outcome,[5],inactive
same,outcome,[6],inactive
same,outcome,[7],inactive
same,outcome,[9],inactive
same,outcome,[16],inactive
same,outcome,[14],inactive
same,outcome,[11],inactive
O=[N+]([O-])c1ccc(Nc2ccccc2)cc1,outcome,[1],inactive
same,outcome,[12],inactive
same,outcome,[3],inactive
same,outcome,[13],inactive
same,outcome,[15],inactive
same,outcome,[4],inactive
same,outcome,[5],inactive
same,outcome,[8],inactive
same,outcome,[9],inactive
same,outcome,[17],inactive
same,outcome,[18],inactive
same,outcome,[11],inactive
O=[N+]([O-])c1ccccc1O,outcome,[1],inactive
same,outcome,[12],inactive
same,outcome,[3],inactive
same,outcome,[13],inactive
same,outcome,[15],inactive
same,outcome,[4],inactive
same,outcome,[5],inactive
same,outcome,[19],inactive
same,outcome,[9],inactive
same,outcome,[14],inactive
same,outcome,[10],inactive
same,outcome,[18],inactive
same,outcome,[20],inactive
CC[N+](CC)(CC)CC,outcome,[1],inactive
same,outcome,[12],inactive
same,outcome,[3],inactive
same,outcome,[13],inactive
same,outcome,[15],inactive
same,outcome,[4],inactive
same,AC50,[5],1.07 µM (active)
same,outcome,[5],inactive
same,outcome,[7],inactive
same,outcome,[9],inactive
same,outcome,[10],inactive
same,outcome,[20],inactive
c1ccc(-c2cccc(-c3ccccc3)c2)cc1,outcome,[2],inactive
same,outcome,[12],inactive
same,outcome,[3],inactive
same,outcome,[13],inactive
same,outcome,[15],inactive
same,outcome,[4],inactive
same,AC50,[5],56.6 µM (active)
same,AC50,[8],27.3 µM (active)
same,outcome,[9],inactive
same,outcome,[14],inactive
same,outcome,[11],inactive
same,outcome,[20],inactive
Cc1cc(C)cc(C)c1,outcome,[2],inactive
same,outcome,[12],inactive
same,outcome,[3],inactive
same,outcome,[13],inactive
same,outcome,[15],inactive
same,outcome,[4],inactive
same,outcome,[5],inactive
same,outcome,[6],inactive
same,outcome,[9],inactive
same,outcome,[14],inactive
same,outcome,[10],inactive
CC1(C)[C@H](/C=C2\CCSC2=O)[C@@H]1C(=O)OCc1coc(Cc2ccccc2)c1,outcome,[2],inactive
same,outcome,[12],inactive
same,outcome,[3],inactive
same,AC50,[13],30.5 µM (active)
same,outcome,[4],inactive
same,outcome,[5],inactive
same,outcome,[7],inactive
same,outcome,[9],inactive
same,outcome,[20],inactive
